Source: PubChem BioAssay (NMMLSC)
Compounds with a hit are over-represented: about 2.5% of the library has one in this group of screens.
MEKK2mut PB1 HTS – MEK5 binding signal on mutant MEKK2 PB1, primary screen, biochemical, multiplex bead flow cytometry, Alexa488-MEK5; Alexa488-MEK5 binding to MEKK2 mutant; percent response, % at 10 µM; hit rate 0.35% among 290,000; AID 1530, 2009; in the data active = percent response above about 24%, passing the limit was not always enough
MEKK2wt PB1 HTS – modulators of MEK5 binding to wildtype MEKK2, primary screen, biochemical, multiplex bead flow cytometry, Alexa488-MEK5; binding response (% of control), % at 10 µM; AID 1531, 2009; Mitogen-activated protein kinase kinase kinase 2 (Homo sapiens), Q9Y2U5; hit rate 1.1% among 290,000; Alexa488-MEK5 binding to MEKK2 WT; actives lie on both sides; in the data active = binding response below about 67% or above about 130%
MEKK3 PB1 HTS – modulators of MEKK3-MEK5 PB1 binding, primary screen, biochemical, wildtype MEKK3, multiplex bead flow cytometry, Alexa488-MEK5. Mitogen-activated protein kinase kinase kinase 3 (Homo sapiens), Q99759. bead-based flow cytometry, Alexa488-MEK5 binding to MEKK3; actives lie on both sides; 0 = blocked by unlabeled MEK5, 100 = vehicle. binding response (% of control), % at 10 µM. hit rate 1.4% among 290,000. AID 1529, 2009;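 active = binding response more than 3 SD above or below the average of its plate-row segment, actives on both sides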;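 also: Alexa488 bead fluorescence after subtracting the streptavidin-only scavenger bead signal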
Target sequence (Q99759 whole entry, looked up): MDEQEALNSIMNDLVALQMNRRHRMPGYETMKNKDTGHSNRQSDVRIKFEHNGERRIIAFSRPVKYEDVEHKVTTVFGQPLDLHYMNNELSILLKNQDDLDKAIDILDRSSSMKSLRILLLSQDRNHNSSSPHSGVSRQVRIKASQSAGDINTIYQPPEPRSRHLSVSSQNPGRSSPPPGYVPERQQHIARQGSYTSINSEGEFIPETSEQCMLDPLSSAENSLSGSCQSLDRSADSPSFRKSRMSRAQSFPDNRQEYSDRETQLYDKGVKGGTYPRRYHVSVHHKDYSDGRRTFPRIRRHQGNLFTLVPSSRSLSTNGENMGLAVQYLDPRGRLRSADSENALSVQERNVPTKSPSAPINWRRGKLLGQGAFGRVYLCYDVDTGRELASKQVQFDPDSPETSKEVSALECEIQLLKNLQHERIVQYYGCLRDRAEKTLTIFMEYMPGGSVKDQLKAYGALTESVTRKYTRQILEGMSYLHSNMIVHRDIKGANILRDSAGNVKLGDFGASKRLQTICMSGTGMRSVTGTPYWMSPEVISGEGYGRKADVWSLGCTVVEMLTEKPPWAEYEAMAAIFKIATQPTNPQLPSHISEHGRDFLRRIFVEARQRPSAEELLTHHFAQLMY
GRK2 aptamer HTS – compounds blocking aptamer binding on GRK2 – biochemical, human GRK2, bead flow cytometry, HTS, primary screen; FAM-aptamer displacement from GRK2; inhibition of aptamer binding, % at 10 µM; hit rate 0.59% among 330,000; AID 488847, 2010;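 active = inhibition of aptamer binding above 40%, roughly 3 SD of noise, on plates passing a quality check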;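 also: median bead fluorescence of bound FAM aptamer so fluorescent compounds give negative values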
GRK2 CP1 – GRK2 aptamer-displacing inhibitors, retest, confirmation, biochemical, cherry pick 1, bead flow cytometry. AID 504451, 2011. aptamer displacement, % at 10 µM. hit rate 4% among 2,000. bead-bound GRK2, FAM-aptamer displacement. shares compounds with GRK2 aptamer HTS;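 active = aptamer displacement above 40%, near three times the noise of non-fluorescent compounds, on plates passing quality checks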;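 also: negative values mostly reflect intrinsic compound fluorescence rather than true enhancement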
FAM quench CP1 – quenches fluorescent RNA aptamer, GRK2 hit artifact; shares compounds with GRK2 aptamer HTS; Carboxyfluorescein RNA aptamer on beads, flow cytometry quenching; active compounds read low; fluorescence response (% of DMSO), % at 10 µM; 2,000 tested, under 10 active;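 active = compounds that quench the bead-bound fluorescent RNA probe, cutting fluorescence to under half of the solvent control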;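 also: counterscreen run without GRK2 so only probe quenching by compound is measured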
* hit, by the source's call; . = no result given.

SMILES	MEKK2mut PB1 HTS	MEKK2wt PB1 HTS	MEKK3 PB1 HTS	GRK2 aptamer HTS	GRK2 CP1	FAM quench CP1
C[C@H]1CN([C@@H](C)CO)C(=O)c2cccc(NC(=O)C3CC3)c2O[C@H]1CN(C)Cc1ccc(-c2ccccc2)cc1	.	.	.	0.0	.	.
O=C(NN1C(=O)C2C3c4ccccc4C(c4ccccc43)C2C1=O)c1ccccc1 (stereo not drawn)	1.0	109.0	127.0	0.0	.	.
CSc1ccccc1NC(=O)N1CCCC(C(=O)c2ccc3c(c2)OCO3)C1 (stereo not drawn)	1.0	99.0	102.0	95.0*	-1.0	95.7
O=C1NC(c2cccc(Br)c2)=N/C1=C\c1ccco1	-1.0	100.0	123.0	50.0*	-2.2	97.9
Cc1ccc(C)c(S(=O)(=O)NCCCc2ccccc2)c1	-1.0	98.0	101.0	81.0*	0.4	109.2
CCc1nnc(NC(=O)CSc2nnc3c(n2)[nH]c2ccccc23)s1	-7.0	82.0	91.0	2.0	.	.
COc1cccc2cc(-c3cn4ccc(C)cc4n3)c(=O)oc12	-16.0	85.0	76.0	0.0	.	.
C/C=C(\C)C(=O)NCCN1C2=NC[C@@H](Cc3ccccc3)N2C[C@@H]1Cc1ccc(OC)cc1	6.0	133.0	91.0	0.0	.	.
CCNC(=S)NCc1ccco1	-1.0	95.0	97.0	4.0	.	.
O=Cc1cccc(OC(=O)/C=C/c2ccco2)c1	-1.0	87.0	94.0	62.0*	4.8	97.3
CCc1nnc(NC(=O)c2cc(C)oc2C)s1	12.0	113.0	108.0	2.0	.	.
O=C1C=C(O)CC(c2ccc(Cl)c(Cl)c2)C1 (stereo not drawn)	-5.0	89.0	91.0	0.0	.	.
Cc1ccc(S(=O)(=O)N2CCOCC2)cc1NC(=O)c1cc2ccccc2oc1=O	.	.	.	3.0	.	.
COc1cc(C(=O)NNC(=O)CN2C(=O)NC(C)(c3ccc(C)cc3)C2=O)cc(OC)c1OC (stereo not drawn)	.	.	.	0.0	.	.
Cc1ccc(S(=O)(=O)N2c3ccccc3-c3c(ssc3=S)C2(C)C)cc1	-1.0	95.0	97.0	1.0	.	.
Cc1cc(N/C=C/C(=O)c2ccc(Br)cc2)no1	3.0	97.0	105.0	77.0*	-1.8	99.1
Cc1cccc(N2CC(C(=O)Nc3cccc(S(=O)(=O)N4CCCCC4)c3)CC2=O)c1C (stereo not drawn)	.	.	.	2.0	-3.3	98.0
Cc1cc(C)n(-c2nc(NCCCO)c3c4c(sc3n2)CCCC4)n1	2.0	111.0	111.0	4.0	-3.0	95.8
COc1cccc(-c2nc(CS(=O)CC(=O)NCCc3ccccc3)c(C)o2)c1 (stereo not drawn)	3.0	99.0	100.0	4.0	.	.
O=C(/C=C/c1ccco1)Nc1ccccc1C(=O)O	7.0	98.0	82.0	71.0*	-4.1	101.1
Cc1ccc2c(c1)c1c(n2CC(O)Cn2nc(C)c(Br)c2C)CCCC1 (stereo not drawn)	-6.0	91.0	95.0	0.0	.	.
Cc1nnc(SCc2c(Cl)cccc2Cl)n(N)c1=O	-3.0	92.0	89.0	61.0*	4.0	95.2
Cc1c(C(=O)Nc2ccc(F)cc2)cn2c(nc3ccccc32)c1C#N	2.0	87.0	95.0	0.0	.	.
COc1ccc(NC(=O)N(Cc2ccc3c(c2)OCO3)C2CC(=O)N(c3ccc(OC)cc3)C2=O)cc1 (stereo not drawn)	-1.0	93.0	92.0	99.0*	0.7	101.4
NC(=O)CC(NC(=O)Cc1ccc(Cl)cc1)c1ccc(NC2CCCC2)c([N+](=O)[O-])c1 (stereo not drawn)	4.0	99.0	100.0	0.0	.	.
SMILES	MEKK2mut PB1 HTS	MEKK2wt PB1 HTS	MEKK3 PB1 HTS	GRK2 aptamer HTS	GRK2 CP1	FAM quench CP1
CCC(=O)Nc1ccccc1C(=O)C(=O)Nc1ccccc1	-2.0	100.0	99.0	40.0	-2.2	97.0
CC(=O)N1N=C(c2ccc(C)cc2)CC1c1ccc2c(c1)OCO2 (stereo not drawn)	4.0	101.0	98.0	1.0	.	.
CCc1nnc(NC(=O)CSc2nnc(-c3ccc(OC)cc3)n2C)s1	-3.0	95.0	97.0	2.0	.	.
O=C(Nc1ccc(S(=O)(=O)Nc2nccs2)cc1)C1CC(=O)N(c2ccccc2)C1 (stereo not drawn)	-1.0	101.0	110.0	2.0	.	.
Cc1cc2cc(CNC(=O)Nc3cccc(Cl)c3)ccc2n1C	11.0	115.0	116.0	44.0*	-10.9	99.2
O=C(NCc1ccccc1F)C1CCCN(C(=O)NC2CCCCC2)C1 (stereo not drawn)	-9.0	82.0	86.0	1.0	.	.
CS(=O)(=O)Oc1ccc2c(c1)O/C(=C\c1cccc([N+](=O)[O-])c1)C2=O	2.0	101.0	103.0	1.0	.	.
CS(=O)(=O)N1CCC(C(=O)N2CCN(Cc3ccccc3)CC2)CC1	-4.0	98.0	98.0	0.0	.	.
COC(=O)Cn1ccc(N(C)C)c(C#N)c1=O	-1.0	94.0	93.0	0.0	.	.
CN(C(=O)COc1cc(C(F)(F)F)nn1C)c1ccccc1	4.0	102.0	100.0	1.0	.	.
COC(=O)C1=C(C)N=c2s/c(=C/c3cccs3)c(=O)n2C1c1cccs1 (stereo not drawn)	-1.0	90.0	105.0	56.0*	-2.7	98.0
COc1ccc(N=C2SC(C(=O)O)CC(=O)N2C)cc1 (stereo not drawn)	-2.0	97.0	100.0	2.0	.	.
CC(=O)Nc1ccc2c(c1)nc(CCNC(=O)c1ccccc1)n2C	3.0	98.0	96.0	57.0*	-0.7	98.9
O=C(CCSCc1cccc(Cl)c1)NCCC1=CCCCC1	0.0	101.0	113.0	5.0	.	.
CS(=O)(=O)N1CCC(C(=O)NCc2ccc3c(c2)OCO3)CC1	4.0	97.0	102.0	0.0	.	.
CC1CS(=O)(=O)CCN1N=Cc1ccc([N+](=O)[O-])o1 (stereo not drawn)	.	.	.	3.0	.	.
COc1ccc(Nc2oc(-c3ccccc3)nc2C#N)cc1	2.0	102.0	103.0	52.0*	0.1	101.5
N#Cc1cccc(NC(=O)CNc2cccc(S(=O)(=O)N3CCCCC3)c2)c1	.	.	.	0.0	1.1	101.7
Cc1ccc(OCc2cc(C(=O)N3CCCC(O)C3)no2)cn1 (stereo not drawn)	-4.0	99.0	98.0	0.0	.	.
CN(C)S(=O)(=O)n1cnc(C(CCO)c2ncn(S(=O)(=O)N(C)C)c2CCCO)c1 (stereo not drawn)	.	.	.	40.0	3.2	21.6*
COc1ccc(/C(O)=C2/C(=O)C(=O)N(CCN(C)C)C2c2ccc(OC)c(OC)c2)c(C)c1 (stereo not drawn)	7.0	101.0	97.0	71.0*	-3.4	114.4
O=C(O)c1ccc(CSc2ccccn2)cc1	-7.0	101.0	97.0	0.0	.	.
CC(=O)Nc1ccc(OCC(=O)NCc2ccccc2)cc1	-11.0	91.0	100.0	100.0*	-0.3	91.2
